Screens from PubChem BioAssay.
EPAC1 agonist = Validation qHTS for agonist of cAMP-regulated guanine nucleotide exchange factor 3 (EPAC1) | Rap guanine nucleotide exchange factor 3 (Homo sapiens), O95398 | EPAC1 Rap1b BODIPY-GDP exchange, fluorescence | Potency, µM, most hits filed as activators | actives 1% (n = 16,000); further: nearly all actives have a fitted effect of over 70% in size
EPAC2 ant val = Validation qHTS for antagonist of cAMP-regulated guanine nucleotide exchange factor 4 (EPAC2); Rap guanine nucleotide exchange factor 4 (Homo sapiens), Q8WZA2; EPAC2 Rap1B BODIPY-GDP exchange, fluorescence; Potency, µM (top dose mostly 112 µM), most hits filed as inhibitors; actives 1.7% (n = 16,000); AID 1645886, 2021; further: nearly all actives have a fitted effect of over 40% in size
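Normalized against a 6.5 mM cAMP agonist control, compounds were tested on 100 nM EPAC2 exchanging Rap1B-bound BODIPY-GDP (250 nM) for 50 uM GDP. Fluorescence drop (ex 480, em 540 nm) was tracked at room temperature over 30 min at 5-min intervals.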
Large screens that a line does not name were inactive; ! = a repeat was not active. Shown are actives, neighbours in structure and some others; about 2.9% of the full set was active somewhere. The call rests on the fitted dose curve; in most records, active means well fitted curve in the direction sought with a large enough effect; inconclusive means small, poorly fitted or top-dose-only effect, or another doubt; inactive means no such curve, though single readings can be large; an effect the other way counts as inactive or inconclusive.

O=c1c(-c2cccs2)nc2cnc(N3CCNCC3)nc2n1Cc1cccs1	EPAC1 agonist inconclusive, EPAC2 ant val 56.2µM
CO[C@H]1[C@H](NC(=O)c2ccncc2)c2ccccc2C12CCN(C(=O)c1ccoc1)CC2	EPAC2 ant val inconclusive
CN1CCN(c2ncc3nc(-c4cccs4)c(=O)n(Cc4cccs4)c3n2)CC1	none
CN(C)c1ccc(C(=C2C=CC(=[N+](C)C)C=C2)c2ccccc2)cc1	none
Nc1ncnc2c1nc(Br)n2[C@@H]1O[C@H]2COP(=O)(O)O[C@@H]2[C@@H]1O	EPAC1 agonist inconclusive, EPAC2 ant val 1.3µM
CC(C)C[C@@H]1NC(=O)[C@H](CCCN)NC(=O)[C@H](C(C)C)NC(=O)[C@@H]2CCCN2C(=O)[C@@H](Cc2ccccc2)NC(=O)[C@H](CC(C)C)NC(=O)[C@H](CCCN)NC(=O)[C@H](C(C)C)NC(=O)[C@@H]2CCCN2C(=O)[C@@H](Cc2ccccc2)NC1=O	EPAC2 ant val inconclusive
COC(=O)[C@@H]1CCCN1Cc1ccc2c(c1)CN(Cc1cccn1-c1ncccn1)CCO2	none
COc1ccc(-c2c(-c3ccc4c(c3)OCO4)noc2-c2ccsc2)cn1	EPAC2 ant val inconclusive
COc1ncc2ncc(=O)n(Cc3cccs3)c2n1	none
CC1(C)CC[C@]2(C(=O)O)CC[C@@]3(C)C(=CCC4[C@@]5(C)CCC(O)C(C)(C)C5CC[C@@]43C)C2C1 (some centres not stated)	none
C[n+]1c2cc(N)ccc2cc2ccc(N)cc21 (tested in a mixture with another compound)	EPAC1 agonist 25µM
CC(=O)OC1CCC2(C)C(CCC3(C)C2C(=O)C=C2C4CC(C)(C(=O)OCCN5CCCCC5)CCC4(C)CCC23C)C1(C)C (configuration not stated)	none
COc1ccc(-n2c(=O)c(-c3cccs3)nc3cnc(Nc4cccc(OC)c4)nc32)cc1	EPAC1 agonist 100µM
CCc1cccc2c(C(O)(c3c[nH]c4c(CC)cccc34)c3c[nH]c4c(CC)cccc34)c[nH]c12	none
NC1=NC2C(N=C(Br)N2[C@@H]2O[C@H]3COP(=O)(O)O[C@@H]3[C@@H]2O)C(=O)N1 (some centres not stated)	EPAC2 ant val inconclusive
CCCCN(CCC(=O)O)c1ccc(/C=C/c2ccnc3ccccc23)cc1	EPAC1 agonist inconclusive
Cc1cccc(N(C)C(=S)Oc2ccc3ccccc3c2)c1	EPAC1 agonist 112µM!
CC(C)(C)[C@H]1CCC(=O)N([C@H](CN=[N+]=[N-])Cc2ccccc2)CC1	EPAC2 ant val 56.2µM
C=CS(=O)(=O)N(Cc1ccccc1)[C@H](CO)CC(C)C	EPAC2 ant val 79.4µM
[N-]=[N+]=NC[C@H](Cc1ccccc1)N1CC[C@@H](O)CCC1=O	none
COCCn1c(=O)c(-c2cccs2)nc2cnc(N3CCOCC3)nc21	EPAC1 agonist 112µM
COc1cccc(Cn2c(=O)c(-c3ccccc3)nc3cnc(N4CCN(C)CC4)nc32)c1	none
Cc1cccc2cc(CN(CC3CCCO3)C(=O)c3cccc(F)c3)c(N(C)C)nc12 (configuration not stated)	none
CC[C@]1(c2ncc[nH]2)Cc2ccccc2O1	EPAC2 ant val 16µM
COc1cc(-c2cc(C)c3c(OC)ccc(OC)c3n2)cc2c1OCCN(Cc1cn(C)nc1C)C2	none
OCCN1CCN(CCCN2c3ccccc3Sc3ccc(Cl)cc32)CC1	EPAC2 ant val 35.5µM!
O=C(NCCO)c1cn(C2CCCN(Cc3cccc(C(F)(F)F)c3)C2)nn1 (configuration not stated)	none
Cc1ncc2c(c1CNS(=O)(=O)N(C)C)CCN(C(=O)c1ccc(-c3ccc(F)cc3)cc1)C2	EPAC2 ant val inconclusive
CN(C)c1ncc2nc(-c3cccs3)c(=O)n(CCC#N)c2n1	EPAC1 agonist 100µM
Nc1ncnc2c1nc(Br)n2[C@H]1O[C@H]2COP(=O)(O)O[C@H]2[C@@H]1O	EPAC1 agonist 1.1µM, EPAC2 ant val 3.5µM
COC(=O)c1c(OCc2cccnc2)cc(=O)n2c1CCN(Cc1cc3c(cc1Cl)OCO3)CC2	none
COc1ncc2nc(-c3cccs3)c(=O)n(CCC#N)c2n1	none
Cc1cc(-c2ccc(N=Nc3c(S(=O)(=O)O)cc4cc(S(=O)(=O)O)cc(N)c4c3O)c(C)c2)ccc1N=Nc1c(S(=O)(=O)O)cc2cc(S(=O)(=O)O)cc(N)c2c1O	EPAC2 ant val 50µM
O=S(=O)(N(Cc1ccccc1)[C@@H](CO)Cc1ccccc1)N(Cc1ccccc1)[C@@H](CO)Cc1ccccc1	none
CC(NC(=O)c1cccnc1)c1nnc2n1CCN(Cc1ccc(F)cc1F)CC2 (configuration not stated)	none
O=c1c(-c2cc(F)cc(F)c2)nc2cnc(N3CCOCC3)nc2n1Cc1cccs1	none
COC(=O)[C@@H]1[C@H]2SC(C)(C)[C@H](C(=O)OC)N2C(=O)N1Cc1cc2ccccc2n1S(=O)(=O)c1ccccc1	EPAC1 agonist inconclusive
COc1cccc(Cn2c(=O)c(-c3cn(C)c4ccccc34)nc3cnc(N4CCOCC4)nc32)c1	none
Cc1ccc(C)c(CN2C[C@H](Sc3nc4ccccc4[nH]3)C[C@H]2C(=O)N2CCCN(C)CC2)c1	none
COc1ccc(C[C@@H](C)NC[C@H](O)c2ccc(O)c(NC=O)c2)cc1	none
COc1cc(=O)n2c(c1C(=O)NC(C)c1ccco1)CCN(C(=O)c1cccc(C)c1C)CC2 (configuration not stated)	none
Nc1ncnc2c1nc(Sc1ccc(Cl)cc1)n2[C@H]1OC2COP(=O)(O)O[C@@H]2C1O (some centres not stated)	EPAC1 agonist 0.18µM, EPAC2 ant val 0.5µM
COc1cccc(N2[C@@H](CC(C)=O)c3cc(C(F)(F)F)ccc3S2(=O)=O)c1	EPAC2 ant val inconclusive
C=CS(=O)(=O)N(Cc1ccccc1Br)[C@H](CO)Cc1ccccc1	EPAC2 ant val 35.5µM
O=C(NNCNNC(=O)c1ccncc1)c1ccncc1	none
CCC1OC(=O)C[C@@H](O)[C@H](C)[C@@H](O[C@@H]2O[C@H](C)C[C@H](N(C)C)[C@H]2O)[C@@H](CC=O)C[C@@H](C)C(=O)/C=C/[C@]2(C)OC2C1C (some centres not stated)	none
CC1(C)[C@@H](O)CC[C@]2(C)[C@H]3C(=O)C=C4[C@@H]5C[C@@](C)(C(=O)O)CC[C@]5(C)CC[C@@]4(C)[C@]3(C)CC[C@@H]12	EPAC2 ant val 1.6µM
COc1ccc(CN2CCN(C(C)=O)CC2)cc1OC1CCN(C(=O)c2ccc3ccccc3n2)CC1	none
